Test [1] in a line: AP1 Signaling Pathway (AID 357; active = well fitted curve in either direction with a large enough effect, not every such curve was filed as active;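 also: ME-180 reporter cells stimulated with EGF at its EC50 level; % is scaled to controls: 0 for no effect and ±100 for the full control effect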). Conditions: ME-180 AP-1-bla reporter, EGF-induced, beta-lactamase ratio, 5 h; at 17.2 µM (top of the series). Put shortly:
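AP-1-bla ME-180 cells, Opti-MEM + 0.5% dialyzed FBS, plated overnight 37 °C. Cpd titration + EC50 EGF, 5 h 37 °C. CCF4 2.5 h RT; ex 405, em 460/530 ratio → %activity, AC50.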

Test [2] is described as follows: NFAT Signaling Pathway (AID 444; active = well fitted curve in either direction with a large enough effect, not every such curve was filed as active;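 also: carbachol stimulus at about its EC50 of 1 µM final; % is scaled to controls: 0 for no effect and ±100 for the full control effect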). Conditions: Jurkat NFAT-bla M1, carbachol, beta-lactamase ratio, 5 h; at 17.2 µM (top of the series). Put shortly: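 Jurkat cells with NFAT-driven β-lactamase reporter and co-expressed M1 receptor, stimulated with carbachol (final 1 uM, ~EC50), compound titration, 5 h at 37 °C. CCF4 loaded 1 h at RT; 460/530 nm ratio gave %activity and AC50.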

Test [3] is described as follows: Stat Signaling Pathway (AID 446; active = well fitted curve in either direction with a large enough effect, not every such curve was filed as active;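 also: ME-180 cervical cancer cells given 40 pM IL-6 alongside compound; SIE-controlled beta-lactamase reporter measured as 460/530 nm FRET emission ratio; % is scaled to controls: 0 for no effect and ±100 for the full control effect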). Conditions: ME-180 (cervical carcinoma) SIE beta-lactamase reporter, IL-6 stimulated, 5 h; at 17.2 µM (top of the series). Put shortly: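 IL-6/STAT signaling read in ME-180 cells via an SIE beta-lactamase reporter. Stimulus was 40 pM IL-6 (its AC50) for 5 hrs, so both activation and inhibition register.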
Test [4] concerns the target Glucocorticoid receptor (Homo sapiens) (UniProt P04150). Kind of test: GR-GFP Redistribution (AID 450;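 active = compounds whose dose series gives a full or clear partial fitted curve of increased nuclear translocation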; also: potency is read from the fitted curve at half-maximal effect). To be noted: U2OS GR-GFP nuclear translocation, laser cytometry, 2 h.
Test [5] has the same target. Kind of test: GR-EFC Redistribution (AID 451; calls by dose curve; also: potency is read from the fitted curve at half-maximal effect). To be noted: CHO-K1 GR-EFC translocation, beta-gal luminescence, 2 h. Put shortly: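 CHO-K1 cells expressing nuclear EA and GR-ED fragments of b-gal; compounds titrated up to 46 uM final, 2 h at 37 C. GR nuclear translocation read as complemented b-gal luminescence after 1 h RT detection.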
For test [6], the target named is 3',5'-cyclic-AMP phosphodiesterase 4B (Homo sapiens) (UniProt Q07343). The test is described as follows: qHTS Assay for Inhibitors of PDE-IV (AID 607; active = well fitted activation curve with a large enough effect in the main read-out, with a control signal flat, not every such curve was filed as active; also: % of control where 0% means no effect). Conditions: HEK293 ACTOne CNG channel cells, membrane potential fluorescence; series mostly up to 22.9 µM. Put shortly: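 Live HEK293 cells with a modified cyclic nucleotide-gated (CNG) channel report intracellular cAMP via membrane-potential dye fluorescence (ex 535/em 590 nm). Endogenous PDE-IV was targeted. Compounds were tested at up to 22.9 uM final; RO 20-1724 100 uM served as control.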
Chain of 3',5'-cyclic-AMP phosphodiesterase 4B (Homo sapiens) (Q07343 whole entry, looked up): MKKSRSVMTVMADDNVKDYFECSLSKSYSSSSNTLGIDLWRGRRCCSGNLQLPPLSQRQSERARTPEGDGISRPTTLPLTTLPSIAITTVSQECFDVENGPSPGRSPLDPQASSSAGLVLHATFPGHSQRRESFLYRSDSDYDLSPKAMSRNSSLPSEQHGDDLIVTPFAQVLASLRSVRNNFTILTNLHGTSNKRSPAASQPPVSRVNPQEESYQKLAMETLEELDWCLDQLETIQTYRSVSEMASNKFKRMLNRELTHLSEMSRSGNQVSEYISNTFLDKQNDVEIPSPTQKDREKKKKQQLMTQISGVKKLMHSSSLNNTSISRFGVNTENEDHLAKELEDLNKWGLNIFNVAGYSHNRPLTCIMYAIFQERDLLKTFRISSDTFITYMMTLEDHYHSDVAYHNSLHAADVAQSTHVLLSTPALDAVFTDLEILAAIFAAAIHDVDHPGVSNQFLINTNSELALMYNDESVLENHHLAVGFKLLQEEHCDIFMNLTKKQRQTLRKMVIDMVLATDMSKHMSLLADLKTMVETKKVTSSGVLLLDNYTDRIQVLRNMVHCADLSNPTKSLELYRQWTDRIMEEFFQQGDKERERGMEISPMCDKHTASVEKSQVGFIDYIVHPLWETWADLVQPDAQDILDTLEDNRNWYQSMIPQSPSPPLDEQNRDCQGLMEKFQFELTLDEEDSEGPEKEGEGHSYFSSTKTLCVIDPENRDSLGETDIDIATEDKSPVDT
A general note: qHTS replaces the single test concentration by a dilution series.

The nature of test [7]: qHTS Assay for Lipid Storage Modulators (AID 1519; calls by dose curve). Conditions: Drosophila S3 cells, BODIPY lipid droplet/cell ratio, laser cytometry, cells loaded with oleic acid. Put shortly:
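Cells seeded at 5,000 per well were treated with compounds over a concentration series and loaded with oleic acid (400 uM, as added). Lipid droplet fluorescence (488 nm excitation, 500-530 nm channel) was read by laser-scanning cytometry and normalized to 20 uM Triacsin C.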

Test [8] concerns the target Ubiquitin carboxyl-terminal hydrolase 1 (Homo sapiens) (UniProt O94782). The test is described as follows: Inhibitors of USP1/UAF1: Pilot qHTS (AID 504865).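 Also: rhodamine fluorescence freed from ubiquitin-rhodamine substrate followed over time; top concentration of the series differs between compounds; % is scaled to controls: 0 for no effect and ±100 for the full control effect; nearly all actives have a fitted effect of over 35% in size.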 Conditions: purified USP1/UAF1, Ub-rhodamine cleavage fluorescence; series mostly up to 114 µM. Put shortly: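 USP1/UAF1 complex (1nM) preincubated with compound 15 min at room temperature, then Ub-Rho substrate (150nM final) added. Fluorescence read kinetically at 480/540 nm, 6 reads every 60 seconds. Buffer: 50mM HEPES pH 7.8, 0.5mM EDTA, 0.1 mg/ml BSA, 1mM TCEP, 0.01% Tween-20.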

Test [9] deals with DNA dC->dU-editing enzyme APOBEC-3G (Homo sapiens) (UniProt Q9HC16). Kind of test: qHTS for inhibitors of Vif-A3G interactions: Validation (AID 588379). Also: 0% is about no effect. Conditions: Vif-A3G protein interaction assay; series mostly up to 46.1 µM. Put shortly:
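HeLa cells stably expressing Vif and A3G-eYFP, 700 cells/well, incubated overnight at 37 deg C, then exposed to compound overnight at 37 deg C. Inhibition of Vif-mediated degradation read as increased yellow fluorescence (Ex 488/Em 500-530) by laser-scanning cytometry.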

Test [10] concerns Zika virus NS2B-NS3 protease. Kind of test: Primary screen GU AMC qHTS for Zika virus inhibitors (AID 1347154).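 Also: 0% = no-inhibitor control and -100% = no-enzyme control; nearly all actives have a fitted effect of over 70% in size.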 Conditions: Zika NS2B-NS3 unlinked protease, AMC fluorogenic substrate; series mostly up to 54.1 µM. Put shortly:
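Unlinked Zika NS2B hydrophilic domain–NS3 protease complex at 25 nM in 10 mM Tris-HCl pH 8.0, 0.01% Tween 20, with an AMC peptide substrate. Fluorescence change (340/450 nm) over 15 min at room temperature, normalized to controls, fitted to 4-parameter Hill.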

Test [11] is described as follows: Primary qHTS for small molecule stabilizers of the endoplasmic reticulum resident proteome: Secreted ER Calcium Modulated Protein (SERCaMP) assay (AID 1508630). Also: % is scaled to controls: 0 for no effect and ±100 for the full control effect. To be noted: SH-SY5Y GLuc-SERCaMP (Gaussia luciferase released on ER calcium loss) secretion, thapsigargin, luminescence; series mostly up to 38.4 µM. Put shortly: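 GLuc-SERCaMP-expressing SH-SY5Y cells, pretreated 16 h with compound, are challenged with thapsigargin to empty ER calcium stores; after 4 h, coelenterazine is added directly to the medium and luminescence is imaged.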

In test [12] the target is Rap guanine nucleotide exchange factor 3 (Homo sapiens) (UniProt O95398). The test is described as follows: Confirmatory qHTS for antagonist of cAMP-regulated guanine nucleotide exchange factor 3 (EPAC1) (AID 1645880).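 Also: plate controls were DMSO only for no effect and full effect of the ATA control for full effect; nearly all actives have a fitted effect of over 55% in size.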 Conditions: EPAC1 Rap1B-BODIPY-GDP exchange, fluorescence; series mostly up to 115 µM. Put shortly:
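Nucleotide exchange uses 100 nM EPAC1, 250 nM RAP1B-BODIPY-GDP and 50 uM GDP, with compounds in a concentration-titration series. After 5 min at room temperature, fluorescence (480 nm ex/540 nm em) is read every 5 min for 30 min. Data are normalized to control ATA and DMSO.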

Test [13] shares this target. Kind of test: Confirmatory qHTS for agonist of cAMP-regulated guanine nucleotide exchange factor 3 (EPAC1) (AID 1645881).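 Also: EPAC1 catalysed release of BODIPY-GDP from Rap1B seen as fluorescence loss; nearly all actives have a fitted effect of over 75% in size.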 Conditions: EPAC1 Rap1B BODIPY-GDP exchange fluorescence, 100% = cAMP control response; series mostly up to 154 µM.
For test [14], the target named is Rap guanine nucleotide exchange factor 4 (Homo sapiens) (UniProt Q8WZA2). The test is described as follows: Confirmatory qHTS for agonist of cAMP-regulated guanine nucleotide exchange factor 4 (EPAC2) (AID 1645884).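 Also: nucleotide exchange releases bodipy-GDP from Rap1 and this lowers its fluorescence; % is scaled to controls: 0 for no effect and ±100 for the full control effect; nearly all actives have a fitted effect of over 65% in size.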 Conditions: EPAC2 GEF activity, Rap1B-BODIPY-GDP fluorescence, percent relative to cAMP agonist control; series mostly up to 154 µM.
Chain of Rap guanine nucleotide exchange factor 4 (Homo sapiens) (Q8WZA2 whole entry, looked up): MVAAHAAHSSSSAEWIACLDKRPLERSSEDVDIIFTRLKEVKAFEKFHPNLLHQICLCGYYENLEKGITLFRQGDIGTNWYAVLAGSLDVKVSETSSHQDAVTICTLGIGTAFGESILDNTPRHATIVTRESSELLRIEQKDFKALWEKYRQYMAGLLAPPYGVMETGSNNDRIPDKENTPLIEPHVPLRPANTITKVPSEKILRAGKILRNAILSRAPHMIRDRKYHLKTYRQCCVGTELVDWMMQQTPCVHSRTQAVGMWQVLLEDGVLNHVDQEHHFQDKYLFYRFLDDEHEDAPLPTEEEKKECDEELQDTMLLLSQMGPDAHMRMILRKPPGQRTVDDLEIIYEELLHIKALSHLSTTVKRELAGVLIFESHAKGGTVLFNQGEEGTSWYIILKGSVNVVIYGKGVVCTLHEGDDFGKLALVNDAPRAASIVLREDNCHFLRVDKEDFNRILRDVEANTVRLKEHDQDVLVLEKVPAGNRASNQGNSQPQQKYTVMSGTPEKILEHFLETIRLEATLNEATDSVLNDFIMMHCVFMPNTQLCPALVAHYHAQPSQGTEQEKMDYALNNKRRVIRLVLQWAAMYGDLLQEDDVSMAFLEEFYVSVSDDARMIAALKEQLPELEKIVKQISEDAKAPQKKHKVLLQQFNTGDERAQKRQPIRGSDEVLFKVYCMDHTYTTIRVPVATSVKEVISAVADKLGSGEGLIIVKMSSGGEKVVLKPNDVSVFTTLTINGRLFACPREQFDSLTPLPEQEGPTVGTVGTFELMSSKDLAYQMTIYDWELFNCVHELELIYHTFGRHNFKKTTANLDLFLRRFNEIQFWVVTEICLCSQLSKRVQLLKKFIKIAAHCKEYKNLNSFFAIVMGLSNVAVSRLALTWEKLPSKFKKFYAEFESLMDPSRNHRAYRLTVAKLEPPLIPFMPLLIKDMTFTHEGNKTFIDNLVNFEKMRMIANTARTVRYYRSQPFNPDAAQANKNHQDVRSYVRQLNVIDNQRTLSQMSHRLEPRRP
For test [15] the target is unchanged. Kind of test: Confirmatory qHTS for antagonist of cAMP-regulated guanine nucleotide exchange factor 4 (EPAC2) (AID 1645885). Also: % is scaled to controls: 0 for no effect and ±100 for the full control effect; nearly all actives have a fitted effect of over 25% in size. To be noted: EPAC2 Rap1B-BODIPY-GDP exchange fluorescence, biochemical; series mostly up to 114 µM.

Several values for one entry are separate records, joined by “and”; a condition that tells them apart may be missing. Equal values may be shown once. Inconclusive results are not listed. Activity calls are given as the source filed them. Unless noted, calls follow the shape of the dose curve; as a rule, active = well fitted curve in the direction sought with a large enough effect; inconclusive = small, poorly fitted or top-dose-only effect, or another doubt; inactive = no such curve, though single readings can be large; an effect the other way counts as inactive or inconclusive.

Chain of Glucocorticoid receptor (Homo sapiens) (P04150 whole entry, looked up, the tested form may be a part): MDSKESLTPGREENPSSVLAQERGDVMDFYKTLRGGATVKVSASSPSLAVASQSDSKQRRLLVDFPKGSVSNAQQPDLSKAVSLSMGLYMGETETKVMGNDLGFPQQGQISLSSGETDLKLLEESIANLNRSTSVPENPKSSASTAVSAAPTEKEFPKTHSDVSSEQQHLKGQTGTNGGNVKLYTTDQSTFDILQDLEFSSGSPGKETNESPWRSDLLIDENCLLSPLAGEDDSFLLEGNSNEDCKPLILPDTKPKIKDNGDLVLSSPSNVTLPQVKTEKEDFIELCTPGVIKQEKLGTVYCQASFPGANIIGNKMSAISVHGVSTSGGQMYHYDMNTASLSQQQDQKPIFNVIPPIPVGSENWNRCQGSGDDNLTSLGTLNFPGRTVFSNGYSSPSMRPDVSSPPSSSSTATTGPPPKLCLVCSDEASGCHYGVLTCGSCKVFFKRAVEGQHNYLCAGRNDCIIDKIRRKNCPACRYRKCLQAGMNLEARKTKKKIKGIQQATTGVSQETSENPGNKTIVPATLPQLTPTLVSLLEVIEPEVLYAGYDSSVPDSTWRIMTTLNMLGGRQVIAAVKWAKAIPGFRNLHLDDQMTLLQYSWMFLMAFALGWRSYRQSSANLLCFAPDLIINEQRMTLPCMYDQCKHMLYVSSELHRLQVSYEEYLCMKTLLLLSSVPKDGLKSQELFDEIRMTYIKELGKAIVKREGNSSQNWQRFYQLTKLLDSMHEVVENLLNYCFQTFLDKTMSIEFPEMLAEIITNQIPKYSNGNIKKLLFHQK
Chain of Rap guanine nucleotide exchange factor 3 (Homo sapiens) (O95398 whole entry, looked up): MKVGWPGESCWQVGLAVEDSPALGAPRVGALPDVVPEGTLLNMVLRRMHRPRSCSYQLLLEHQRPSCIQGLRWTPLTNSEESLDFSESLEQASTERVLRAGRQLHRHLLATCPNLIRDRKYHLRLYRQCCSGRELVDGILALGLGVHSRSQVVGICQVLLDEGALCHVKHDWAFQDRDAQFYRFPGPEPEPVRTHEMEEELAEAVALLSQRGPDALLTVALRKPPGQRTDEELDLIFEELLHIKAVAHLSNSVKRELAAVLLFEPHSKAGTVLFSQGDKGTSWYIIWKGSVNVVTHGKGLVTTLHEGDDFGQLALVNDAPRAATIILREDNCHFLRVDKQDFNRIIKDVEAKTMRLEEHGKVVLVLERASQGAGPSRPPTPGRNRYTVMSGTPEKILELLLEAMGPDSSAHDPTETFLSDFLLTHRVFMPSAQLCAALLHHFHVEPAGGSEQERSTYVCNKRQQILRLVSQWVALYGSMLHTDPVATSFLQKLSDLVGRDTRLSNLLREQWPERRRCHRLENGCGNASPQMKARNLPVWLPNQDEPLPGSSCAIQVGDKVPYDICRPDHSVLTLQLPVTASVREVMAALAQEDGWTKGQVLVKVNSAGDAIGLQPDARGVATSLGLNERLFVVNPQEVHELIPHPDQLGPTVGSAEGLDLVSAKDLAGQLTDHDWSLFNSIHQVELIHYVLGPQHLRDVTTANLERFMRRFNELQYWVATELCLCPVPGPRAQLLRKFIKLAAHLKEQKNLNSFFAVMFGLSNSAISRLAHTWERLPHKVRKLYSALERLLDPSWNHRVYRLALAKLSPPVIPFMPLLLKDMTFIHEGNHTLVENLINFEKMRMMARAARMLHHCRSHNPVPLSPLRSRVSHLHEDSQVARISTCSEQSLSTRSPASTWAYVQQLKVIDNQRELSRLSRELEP
Chain of DNA dC->dU-editing enzyme APOBEC-3G (Homo sapiens) (Q9HC16 whole entry, looked up): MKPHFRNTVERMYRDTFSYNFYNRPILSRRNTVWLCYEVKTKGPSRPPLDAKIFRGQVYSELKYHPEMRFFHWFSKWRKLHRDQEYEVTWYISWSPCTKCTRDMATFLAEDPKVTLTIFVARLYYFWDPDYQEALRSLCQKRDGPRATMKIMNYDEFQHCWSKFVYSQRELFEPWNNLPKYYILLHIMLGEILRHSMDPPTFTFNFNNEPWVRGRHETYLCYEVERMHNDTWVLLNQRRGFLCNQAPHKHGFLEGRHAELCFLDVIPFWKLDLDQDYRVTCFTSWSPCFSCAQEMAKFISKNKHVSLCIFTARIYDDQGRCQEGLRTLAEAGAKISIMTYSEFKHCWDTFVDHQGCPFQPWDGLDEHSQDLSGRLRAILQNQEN
Chain of Ubiquitin carboxyl-terminal hydrolase 1 (Homo sapiens) (O94782 whole entry, looked up): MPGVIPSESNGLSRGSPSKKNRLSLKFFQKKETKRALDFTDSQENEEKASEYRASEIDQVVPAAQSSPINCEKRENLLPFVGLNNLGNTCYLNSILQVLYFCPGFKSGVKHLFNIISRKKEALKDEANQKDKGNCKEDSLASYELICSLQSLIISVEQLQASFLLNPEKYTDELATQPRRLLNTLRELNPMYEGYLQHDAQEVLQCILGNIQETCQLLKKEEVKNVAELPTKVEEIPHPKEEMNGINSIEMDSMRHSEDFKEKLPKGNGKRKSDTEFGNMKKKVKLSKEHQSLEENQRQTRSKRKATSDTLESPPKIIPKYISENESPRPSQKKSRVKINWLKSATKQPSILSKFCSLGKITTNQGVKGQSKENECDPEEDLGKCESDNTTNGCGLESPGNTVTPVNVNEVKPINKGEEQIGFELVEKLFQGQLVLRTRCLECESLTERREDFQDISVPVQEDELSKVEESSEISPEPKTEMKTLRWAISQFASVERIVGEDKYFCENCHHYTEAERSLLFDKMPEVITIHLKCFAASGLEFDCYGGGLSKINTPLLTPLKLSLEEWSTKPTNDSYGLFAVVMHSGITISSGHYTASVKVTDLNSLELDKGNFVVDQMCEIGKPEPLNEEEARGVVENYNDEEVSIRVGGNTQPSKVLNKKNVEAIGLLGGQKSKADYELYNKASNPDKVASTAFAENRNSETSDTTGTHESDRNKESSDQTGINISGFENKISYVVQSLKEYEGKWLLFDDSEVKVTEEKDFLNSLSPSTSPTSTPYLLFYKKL

Take `CN(C)CCCSC(=N)N`: the activity change, negative = inhibition was 2.97% (inactive) in test [1], -13.3% (inactive) in test [2], -2.91% (inactive) in [7] (at 25.7 µM (top of the series)) and 3.5% (inactive) in test [7] (at 57.5 µM (top of the series)). In addition, in [3], the activity, negative = inhibition is -1.52% (inactive). Moreover, the Potency is > 20.6 µM (inactive) and > 46 µM (inactive) in test [4]; > 20.6 µM (inactive) and > 46 µM (inactive) in test [5]. Moreover, the Potency entry in test [6], in test [8], in [9], in test [10], in [11] and in [12] was “inactive” each time. For the same compound, in test [15], the Potency result was “inactive”. Also, the max response in [7] (measured here: cell count channel max response) is -7.27% and -5.75%; in [7] (measured here: lipid channel max response) it was -5.95% and 13.8%. The call in test [13] and in test [14] was inactive.

The values are drawn from PubChem BioAssay (NCATS).
